CHX counter: counter-screen hit for Shiga toxin inhibitors, cycloheximide. 300,000 compounds, 12% hits. cell reporter, cycloheximide protein synthesis inhibition counterscreen. AID 2314. max response, %; in the data active = max response mostly above about 13%, no sharp cut-off; inactive = mostly below about 14%; also: read at 38.3 µM for the half of the compounds with a filed dose; 0% is about no effect
Marburg entry inh: inhibitors of Marburg virus binding or cell entry; Marburg virus pseudotyped entry inhibition, cell reporter; Potency, µM (doses to about 37.8 µM), for inactives: at the highest dose activity change, negative = inhibition, hits mostly inhibitors; 300,000 compounds, 1.8% hits; AID 540276; calls by dose curve; tested in HEK293 cells; also: potency is read from the fitted curve at half-maximal effect; % is scaled to controls: 0 for no effect and ±100 for the full control effect
LASV entry inh: Lassa virus entry inhibition; Lassa virus pseudotype entry inhibition, cell reporter; Potency, µM (top dose mostly 37.9 µM), without a hit: at the highest dose activity change, negative = inhibition, actives largely listed as inhibitors; 300,000 compounds, 1.2% hits; AID 540256; calls by dose curve; tested in HEK293 cells; also: potency is read from the fitted curve at half-maximal effect; % is scaled to controls: 0 for no effect and ±100 for the full control effect; nearly all actives have a fitted effect of over 50% in size
Shiga toxin inh: blocks Shiga toxin action in Vero cells | Vero cells, Shiga toxin protein synthesis inhibition reporter | 290,000 compounds, 9.2% hits | inhibition, % at 38.7 µM; in the data active = inhibition mostly above about 28%, no sharp cut-off; inactive = mostly below about 43%; also: 0% is about no effect
AMA1-RON2 inh: AMA1-RON2 (P. falciparum) interaction inhibition | 360,000 compounds, 0.2% hits | AlphaScreen AMA1-biotinylated RON2 peptide binding | AID 720542 | Potency, µM (top dose mostly 58.2 µM), inactives show at the top dose activity change, negative = inhibition, hits mostly inhibitors; active = well fitted inhibition curve with a large enough effect; inconclusive = small, poorly fitted or top-dose-only effect; inactive = no such curve, though single readings can be large or run the other way;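 also: potency is read from the fitted curve at half-maximal effect; 0% = vehicle wells and -100% = peptide control; nearly all actives have a fitted effect of over 45% in size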
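AMA1 (3D7) with his tag at 25 nM final met compounds first, then biotinylated RON2 peptide at 25 nM; detection used donor plus acceptor beads, 10 µg/mL apiece, read by AlphaScreen after 30 min at room temperature.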
Starred values were filed as active, the others as inactive; ? = inconclusive; . = not tested or not shown; [ ] = dose if it differs, or a comment. This is one part of a sample in which hits are shown more often than they occur.

SMILES | CHX counter | Marburg entry inh | LASV entry inh | Shiga toxin inh | AMA1-RON2 inh
O=C(Nc1cccnc1)c1ccc(N2CCCC2)c([N+](=O)[O-])c1 | 28.7* | 22.1%[46.1 µM] | 12.0% | 47.5 | -12.1%
CN(C)S(=O)(=O)c1cccc(NC(=S)N/N=C/c2cc(Br)ccc2O)c1 | 14.1 | 10µM* | ? | 28.3 | 1.2%
Cc1ccc(C)c(CC(=O)N2CCCC(c3cc(C(=O)NCc4cccnc4)no3)C2)c1 (centres undefined) | . | . | . | . | -6.3%
COc1ccccc1NC(=O)CSc1nnc2c(n1)[nH]c1ccccc12 | . | 7.6%[46.1 µM] | 11.2µM* | . | .
O=C(NNc1ccc(Cl)cc1)c1cccs1 | -2.4 | ? | -18.3%[46.1 µM] | -5.7 | -12.4%
COc1ccc(-c2c(C)c3ccc(O)c(CN4CCCC4)c3oc2=O)cc1 | . | . | -28.2%[46.1 µM] | . | .
O=C(c1cccc(C(F)(F)F)c1)C1CCCN(C(=O)CN2CCCC2=O)C1 (centres undefined) | 17.3* | 0.0%[46.1 µM] | 0.1%[46.1 µM] | 50.3 | -10.6%
O=C(Nc1cccs1)Nc1ccccc1Cl | 75.3* | -11.7% | -21.0% | 77.8* | 18.2%
O=C(Cc1c(F)cccc1Cl)Nc1ccccn1 | 9.9 | 3.1% | 17.8% | 36.7* | -0.8%
Cc1cccc(N2CCN(S(=O)(=O)c3ccc(F)c(C(=O)Nc4ccc(C(C)C)cc4)c3)CC2)c1C | . | . | 0.7%[46.1 µM] | . | .
CC(C)CN1CCNC(=O)C1CC(=O)NCc1cnn(-c2cccc(F)c2)c1 (centres undefined) | -0.2 | . | . | -4.9 | 16.0%
CNC(=S)Nc1ccc(OC(F)(F)F)cc1 | 4.2 | . | . | -2.9 | -2.1%
CCCCc1c(C)c2ccc(OCC(C)=O)cc2oc1=O | 30.1* | -0.2% | -20.0% | 100.0* | 2.7%
O=C(c1ccc(Cn2c(=S)[nH]c3ccc(N4CCOCC4)cc3c2=O)cc1)N1CCN(c2ccc(F)cc2)CC1 | 36.9* | ? | -13.8% | 88.0* | 35.0%
O=C(CSc1nc2ccccc2s1)NCCOc1ccc(Cl)cc1 | -2.3 | ? | 6.4% | 17.1 | -4.2%
COc1ccc(N/N=C(\C#N)C(N)=O)cc1 | 12.7* | 0.0%[46.1 µM] | -23.7% | 43.1 | -8.1%
Cc1cc(NCCc2ccc(Cl)cc2)n2ncnc2n1 | 10.5 | -29.5%[46.1 µM] | -3.1%[46.1 µM] | -16.4 | -7.1%
Cc1ccc(C)c(N2CCN(C(=O)c3ccc(-c4nc(COc5ccccc5)c(C)o4)cc3)CC2)c1 | . | . | -15.9%[46.1 µM] | . | .
CCOC(=O)COn1c(-c2cccc(Cl)c2)nc2ccc([N+](=O)[O-])cc21 | 76.1* | 2.3% | 18.2% | 63.5* | -2.5%
COC(=O)C1CCN(C2=C(NS(=O)(=O)c3ccc(Cl)cc3)C(=O)c3ccccc3C2=O)CC1 | 16.8 | . | . | 20.3 | 20µM*
CCOC(=O)C1CCCN(C(=O)c2cc3c(=O)n4cccc(C)c4nc3n2C)C1 (centres undefined) | . | -5.0% | . | . | .
O=C(NCC(c1cccs1)N1CCOCC1)c1cn(-c2ccccc2)nc1-c1ccccc1 (centres undefined) | . | 12.6µM* | -0.3% | . | -12.0%
CCCCNC(=O)c1nn(-c2ccc(C)cc2)c(=O)n(C)c1=O | . | . | 1.7%[46.1 µM] | . | .
Cn1nc(C(=O)Nc2nc3ccccc3[nH]2)ccc1=O | 46.2* | ? | ? | 84.0* | 4.1%
CCOc1ccc(N/C=C/C(=O)c2ccc(OC)cc2)c([N+](=O)[O-])c1 | 39.4* | -1.4% | 15.3% | 131.7* | -7.1%
SMILES | CHX counter | Marburg entry inh | LASV entry inh | Shiga toxin inh | AMA1-RON2 inh
CC1=C(C(=O)OC(C)C)C(c2ccccc2)NC(=S)N1C (centres undefined) | 0.4 | ? | ? | -2.8 | 6.5%
CC(=O)N1c2ccc(S(=O)(=O)NCc3ccc(Cl)cc3)cc2CC1C (centres undefined) | . | . | 8.9%[46.1 µM] | . | .
CCCCCCCn1c(=N)n(CC(O)c2ccco2)c2ccccc21 (centres undefined) | -1.4 | 2.82µM* | ? | -8.5 | -16.6%
CCN(CC)c1ccc(/C=N/n2c(-c3ccccc3Br)n[nH]c2=S)cc1 | -2.4 | ? | ? | -10.5 | 19.7%
CCCC(NS(=O)(=O)c1ccc(-c2ccc(=O)[nH]n2)s1)c1cccs1 (centres undefined) | 23.5* | ? | ? | 23.3* | 16.6%
Cc1c(C(=O)N/N=C/c2ccc(-c3ccccc3[N+](=O)[O-])o2)sc(N)c1C#N | 18.3* | 4.3% | -9.4% | -5.7 | 0.0%
O=C(Cc1ccccc1[N+](=O)[O-])NCc1ccc(Cl)cc1 | 33.4* | ? | ? | 21.7 | 14.8%
COC(=O)c1cnn(-c2cc(Oc3ccccc3)ncn2)c1N | 22.9* | 1.6% | ? | 26.6 | 8.9%
CCCCCC(=O)N1C[C@@H](O)[C@H](n2cc(-c3ccc(F)cc3)nn2)C[C@H]1c1ccc(C)cc1 | . | . | 8.6%[46.1 µM] | . | .
COC(=O)c1ccc(N2CCN(c3ccccc3)CC2)c(N)c1 | 16.4* | . | . | 35.9 | -5.6%
O=C(CSc1nnc(-c2ccccc2O)o1)N1CCOCC1 | 25.6* | ? | 4.1%[46.1 µM] | 85.7* | 51.5%
CSCC[C@H](NC(=O)[C@H](Cc1ccccc1)NC(=O)[C@H](Cc1cnc[nH]1)NC(=O)CNC(=O)[C@@H](NC(=O)[C@H](C)NC(=O)[C@H](Cc1c[nH]c2ccccc12)NC(=O)[C@H](CC(C)C)NC(=O)[C@H](CC(N)=O)NC(=O)CN)[C@@H](C)O)C(N)=O | -6.2 | . | . | -4.1 | .
CC(C)C(=O)NC(=S)Nc1sc2c(c1C(N)=O)CCCC2 | 24.7* | ? | 0.6% | 36.1* | 26.3%
COc1ccc(-n2c(O)c(/C(C)=N/Nc3ccccc3)c(=O)[nH]c2=O)cc1 | -2.4 | ? | ? | 1.1 | -4.0%
CN(C)CCN(C(=O)COc1ccc(Cl)cc1)c1nc2cc3c(cc2s1)OCO3 | 21.9* | 7.9%[46.1 µM] | 18.9%[46.1 µM] | -1.7 | 11.5%
Cc1cccc(NC(=O)C(=O)NCCCc2ccccc2)c1 | 49.6* | ? | 14.0% | 50.6* | .
C/C(N)=C(/C#N)C(=O)COC(=O)c1cccc2ccccc12 | 37.4* | 9.4% | -4.3% | 94.8* | 5.9%
COc1cc(NCCCn2cnc3c(OC)ncnc32)cc(OC)c1OC | . | . | . | . | -3.9%
COc1ccc(OCc2cc(C(=O)NC(C)Cc3cnccn3)no2)c(Cl)c1 (centres undefined) | 31.1* | . | . | 71.7* | 7.8%
CCN(C(=O)c1c(C)oc2ncnc(N3CCCCC3)c12)c1cc(C)ccc1C | . | . | 21.0%[46.1 µM] | . | .
CCCc1nn(C)c2c1[C@@H](c1cccnc1)C(C#N)=C(N)O2 | . | -3.8% | . | . | .
COc1ccc(N=c2sc3ccccc3n2C)cc1 | 40.9* | -14.4% | ? | 50.5 | 0.0%
Cc1nc2ccccc2c(=O)n1/N=C/c1ccc(O)c(O)c1O | -3.0 | . | . | -6.6 | ?
O=C(CSc1ccc2nnc(-c3cccs3)n2n1)N1CCCC1 | 3.4 | 5.1%[46.1 µM] | 1.2% | 1.5 | 2.7%
CC(C)C(=O)Nc1ccc2c(c1)nc1n2CCSC1 | 18.7 | ? | 10.3% | 39.9* | 19.6%
SMILES | CHX counter | Marburg entry inh | LASV entry inh | Shiga toxin inh | AMA1-RON2 inh
CCOc1ccc(C(C)=O)cc1COC(=O)c1ccccc1C(=O)N(C)Cc1ccccc1 | . | ? | -0.6% | . | -6.5%
CCN(CC(=O)Nc1c(F)cccc1F)C(=O)c1ccc(OCC(=O)N2CCOCC2)c(OC)c1 | . | -14.7%[46.1 µM] | -9.7% | . | 40.8%
COc1ccc2c(c1)CCc1c(C(=O)Nc3ccc(OC)cc3OC)noc1-2 | . | 25.7%[46.1 µM] | 7.3%[46.1 µM] | . | .
Fc1ccc(NC(=S)N2CCN(c3ncccn3)CC2)cc1 | 10.9 | 29.3% | -15.2% | -3.0 | -1.1%
CC1(C)CCC2=C(O1)c1ccccc1C(=O)C2=O | . | 12.6µM* | . | . | .
O=C(/C=C/N1CCOCC1)c1cc2ccccc2o1 | 26.9* | ? | -26.7% | 70.7* | -9.3%
O=C(CCc1c[nH]c2ccccc12)NCCc1ccc2c(c1)OCCO2 | 16.6 | 20.9% | ? | 83.8* | -4.3%

High-throughput results (PubChem)
